TDP1 cell CPT: growth inhibition of DT40 Tdp1-/-;hTDP1 cells with camptothecin (screen for TDP1 inhibitors); chicken DT40 Tdp1-/-;hTDP1 cells + 20 nM CPT, ATP luminescence, 48 h; 420,000 tested, 12% active; AID 686979; Potency, µM (top dose mostly 46.2 µM), for the others: at the top dose activity change, negative = growth inhibition, most hits filed as inhibitors; note: potency is the fitted concentration of half-maximal effect; nearly all actives have a fitted effect of over 55% in size
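Chicken DT40 Tdp1-/- cells complemented with human TDP1, 400 cells/well, exposed to compounds plus 20 nM camptothecin for at least 48 h at 37 C; viability read as ATP content by CellTiter-Glo luminescence.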
HT1080 IDH1KD tx: toxicity to HT-1080 IDH1 knockdown cells (counter line); HT-1080 IDH1 knockdown viability, ATP luminescence, 48 h; Potency, µM (top dose mostly 46.1 µM), without a hit: top-dose activity, negative = toxicity, hits mostly cytotoxic; 360,000 tested, 2% active;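 note: potency is the fitted concentration of half-maximal effect; 0% = DMSO wells and -100% = cell-free medium wells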
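Assay cells: HT-1080 with IDH1 knockdown, 750 per well, RPMI/5% FBS. Exposure: 48 h at 37 °C following 2 h pre-incubation. Read: CellTiter-Glo luminescence; fitted concentration-response, curve class assigned.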
IL-1B inflam inh: inflammasome signaling inhibition, IL-1 beta readout. THP-1 LPS/ATP IL-1B secretion, AlphaLISA, 16 h; stronger effect = lower value. activity change, % at 57.5 µM. 360,000 tested, 4.7% active. AID 743279; in the data active = activity change below about -50%; inconclusive = mostly about -30% to -49%
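Secreted IL-1B measured by AlphaLISA bead assay after 16 h compound exposure of THP-1 cells; compounds (final up to 57.5 uM) added 1 h before LPS (250 ng/mL) and ATP (1.25 mM) stimulation; lower signal means less secretion.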
HT1080-NT tox: kills 2HG-producing HT-1080-NT fibrosarcoma cells. HT-1080-NT fibrosarcoma viability, CellTiter-Glo ATP luminescence, 48 h. Potency, µM (series often up to 46.1 µM), inactives show at the highest dose activity, negative = less viability, hits mostly cytotoxic. 360,000 tested, 1.6% active. AID 686970;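 note: NT is the 2HG producing partner of a matched IDH1 knockdown line; potency is the fitted concentration of half-maximal effect; 0% = DMSO-treated cells and -100% = media-only wells without cells; nearly all actives have a fitted effect of over 55% in size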
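Luminescent CellTiter-Glo readout after 48 hours of compound exposure at 37 degrees C defined viability of HT-1080-NT cells. Activity was normalized to DMSO wells and cell-free media wells; concentration-response curves were fitted and assigned curve classes.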
DT40 TDP1 no CPT: qHTS for Inhibitors of human tyrosyl-DNA phosphodiesterase 1 (TDP1): qHTS in cells in absence of CPT; DT40 Tdp1-/- hTDP1 cells, no CPT, ATP luminescence, 48 h; Potency, µM (doses to about 46.2 µM), inactives show top-dose activity change, negative = growth inhibition, most hits filed as inhibitors; 420,000 tested, 15% active; AID 686978, 2013; note: potency is the fitted concentration of half-maximal effect; nearly all actives have a fitted effect of over 55% in size
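Luminescent ATP content (CellTiter-Glo) served as the growth readout. Knockout chicken DT40 cells expressing human TDP1 were exposed to compounds without camptothecin for a minimum 48 hr at 37 °C.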
An asterisk follows results filed as active; ? = inconclusive; · = no result given; ! = not confirmed by another sample; [ ] = remark or other dose. Compounds with a hit are over-represented: about 19% of the library has one in this group of screens. Unless noted, calls come from the whole dose curve; as a rule, active = well fitted curve in the direction sought with a large enough effect; inconclusive = small, poorly fitted or top-dose-only effect, or another doubt; inactive = no such curve, though single readings can be large; an effect the other way counts as inactive or inconclusive. Unless noted, % is set by controls: 0 for no effect and ±100 for the full control effect.

SMILES	TDP1 cell CPT	HT1080 IDH1KD tx	IL-1B inflam inh	HT1080-NT tox	DT40 TDP1 no CPT
CC1(C)c2ccccc2N2CC(=O)N[C@@]21/C=C/C=C/c1ccccc1	?	?	-27.9	10.3µM*	?
N#Cc1c(NC(=O)CSc2nnnn2C2CCCCC2)sc2c1CCCC2	?	12.2%	15.2	9.2%	16.4µM*
O=C(C1=C[C@@H](c2ccc3c(c2)OCO3)C[C@@H](OCCCCO)O1)N1CCN(Cc2ccc3c(c2)OCO3)CC1	?	-2.2%	-26.0	-5.4%	?
Cc1ccc(C)c(/C=N/n2cc(-c3ccccc3)[nH]c2=S)c1	?	9.4%	-4.6	-1.3%	?
Cc1nnc(SCC(=O)NCc2ccccc2F)c2nn(-c3ccc(Cl)cc3)c(C)c12	13µM*	·	·	·	8.2µM*
COc1ccc(CNc2nc(-c3ccccc3)nc3ccccc23)cc1OC	-2.6%	-28.2%	-62.2*	?	?
CCc1[nH]nc(C(=O)N2CCCC(N3CCN(c4ccccc4C)CC3)C2)c1C (centres undefined)	16.4µM*	-1.6%	-17.2	-4.1%	?
CC(C)c1ccc(NC2CCCN(C(=O)c3cccnc3)C2)cc1 (centres undefined)	?	-7.1%	18.6	19.8%	?
COc1ccccc1N1CCN(C(=O)Cn2ncc3c2-c2cc(C)ccc2OC3)CC1	25.9µM*	·	·	·	20.6µM*
CC(Oc1ccc(F)cc1)C(=O)Nc1ccccc1N1CCCCC1 (centres undefined)	?	-1.3%	-11.8	-5.2%	16.4µM*
COc1ccc(C2CC(=O)C=C(NCCC(C)C)C2)cc1 (centres undefined)	?	-9.3%	-20.6	-15.7%	14.6µM*
CSc1ncc(C(=O)Nc2ccc(C(C)=O)cc2)c(-c2ccccc2)n1	?	0.0%	24.8	-0.1%	?
CS(=O)(=O)Nc1cccc(-c2ccc3ncnc(N4CCNCC4)c3c2)c1	14.6µM*	·	·	·	?
CCCC1NC(=O)c2cc3ccccc3cc2-n2c1nc1ccc(F)cc1c2=O (centres undefined)	?	-4.5%	-6.3	-1.5%	20.6µM*
COCCN1C(=O)COc2ccccc2C1C(=O)Nc1c(C)cccc1C (centres undefined)	0.3%	5.2%	35.4	19.5%	-16.7%
CCOC(=O)C1CCCN(c2cc(C)nc3cc(-c4ccc(Cl)cc4)nn23)C1 (centres undefined)	?	-18.2%	9.2	?	23.1µM*
Cc1ccc(CN2CCSc3ccc(C(=O)N4CCN(c5cccc(C)c5C)CC4)cc32)cc1	8.2µM*	·	·	·	5.17µM*
C(=N\N(Cc1ccccc1)c1ccccc1)/c1cccnc1	4.9%	2.9%	-18.7	1.0%	2.9%
COc1cc(CNCCc2c[nH]c3ccccc23)cc(Cl)c1OCC(N)=O	?	-12.4%	?	-21.0%	?
O=C(COC(=O)CNC(=O)c1ccc(Cl)cc1Cl)NNC(=O)c1ccccc1F	11.4%	18.5%	1.5	8.2%	-18.3%
COc1ccc(S(=O)(=O)N2CCOCC2)cc1NC(=O)CCNC(=O)c1ccc(Cl)cc1	-28.5%	?	2.2	20.6µM*	-3.5%
Cc1cccc(CN2CCCC(C(=O)c3ccc4c5c(cccc35)CC4)C2)n1 (centres undefined)	16.4µM*	?	-27.6	?	13µM*
CN1C(=O)C2C3c4ccccc4C(c4ccccc43)[C@@H]2C1=O (some centres undefined)	?	6.0%	17.7	8.7%	?
COc1cc2c(cc1OC)C(COc1ccccc1OC)N(C(=O)c1ccc(S(=O)(=O)N3CCCC3)cc1)CC2 (centres undefined)	16.4µM*	·	·	·	?
COc1cc(OC)cc(C(=O)NNC(=O)c2ccc3c(c2)OCCO3)c1	3.6%	7.5%	-3.5	-1.9%	-2.6%
SMILES	TDP1 cell CPT	HT1080 IDH1KD tx	IL-1B inflam inh	HT1080-NT tox	DT40 TDP1 no CPT
CCN(CC)S(=O)(=O)c1ccc(C(=O)NCCSc2c[nH]c3ccccc23)cc1	20.6µM*	-1.7%	3.4	-27.1%	?
N#Cc1ccc(OCC(=O)N2CCN(c3ccc(C(F)(F)F)cn3)CC2)cc1	-17.2%	-1.8%	?	-2.6%	-9.1%
CCCc1ccc(C(O)c2ncc(-c3ccccc3F)[nH]2)cc1 (centres undefined)	18.4µM*	?	-8.2	-3.2%	?
COc1ccc(Cc2nnc(NC(=O)C(C)(C)C)s2)cc1	3.0%	-5.4%	23.0	23.0%	-16.1%
CCc1nc2ccccc2n1CCC(C)C	25.9µM*	-0.9%	27.1	-4.6%	16.4µM*
C[C@H](CO)N1C[C@H](C)[C@@H](CN(C)S(=O)(=O)c2cn(C)cn2)Oc2c(NS(=O)(=O)c3cccs3)cccc2C1=O	-1.8%	0.9%	26.7	-0.4%	-0.5%
COc1ccc(N2CCN(Cc3cc(=O)oc4cc(C)c(Cl)c(C)c34)CC2)cc1	14.6µM*	-1.6%	0.5	-0.1%	9.2µM*
Cc1ccc(-c2nc3cnccn3c2Nc2ccc(C(C)C)cc2)o1	?	6.2%	·	4.1%	10µM*
COc1ccc(Cl)cc1S(=O)(=O)NCc1ccc2c(c1)CCN2C(=O)c1cccc(C)c1	3.26µM*	·	·	·	4.61µM*
COc1cc(-c2cccs2)cc(=O)c2c(C)oc(C)c12	13µM*	12.4%[9.24 µM]	?	-8.2%	23.1µM*
COc1ccccc1NC(=O)COC(=O)c1c(C)nn(-c2ccccc2)c1C	18.4µM*	-16.5%	?	-1.8%	18.4µM*
O=C(CCSCc1cnn(-c2ccccc2)c1-n1cccc1)NCc1ccccc1Cl	18.4µM*	·	·	·	?
C=CCC[C@@H](Cc1ccc(F)cc1)C(=O)OC[C@@H](Cc1c[nH]c2ccccc12)NC(=O)[C@H](CC=C)CC(=O)NCCO	?	-6.3%	-21.4	5.5%	18.4µM*
O=C(Nc1ccc(Oc2cccnc2)cc1)C1CCN(Cc2cccc(Cl)c2)CC1	18.4µM*	?	11.6	-21.8%	?
O=c1c2ccccc2n(Cc2ccccc2F)c(=O)n1-c1cccc(F)c1	?	·	·	·	14.6µM*
CCc1ccccc1NC(=O)C1CCCN(S(=O)(=O)c2ccc3c(c2)CC(C)N3C(C)=O)C1 (centres undefined)	-26.3%	-4.3%	2.2	1.5%	?
Cc1ccc(NC(=O)/C(C#N)=C/c2cc(C)n(-c3ccc(N4CCOCC4)c([N+](=O)[O-])c3)c2C)c(C)c1	7.31µM*	2.8%	-20.2	5.0%	8.2µM*
CC(C)N=C(NS(=O)(=O)NC(=O)c1ccccc1)c1ccccc1	-2.4%	2.2%	0.0	?	0.0%

Compound activity (PubChem)
